High-throughput results from PubChem BioAssay.
DT40 TDP1 no CPT – qHTS for Inhibitors of human tyrosyl-DNA phosphodiesterase 1 (TDP1): qHTS in cells in absence of CPT | DT40 Tdp1-/- hTDP1 cells, no CPT, ATP luminescence, 48 h | Potency, µM (titrated, usually from 46.2 µM), for the others: top-dose activity change, negative = growth inhibition, usual class: inhibitors | 15% of 420,000 active | AID 686978, 2013; further: potency means the concentration at half of the fitted maximal effect; nearly all actives have a fitted effect of over 55% in size
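Luminescent ATP content (CellTiter-Glo) served as the growth readout. Knockout chicken DT40 cells expressing human TDP1 were exposed to compounds without camptothecin for a minimum 48 hr at 37 °C.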
DT40 TDP1 CPT – growth inhibition of DT40 Tdp1-/-;hTDP1 cells with camptothecin (screen for TDP1 inhibitors); Potency, µM (highest dose often 46.2 µM), for inactives: top-dose activity change, negative = growth inhibition, most hits filed as inhibitors; chicken DT40 Tdp1-/-;hTDP1 cells + 20 nM CPT, ATP luminescence, 48 h; 12% of 420,000 active; AID 686979; further: potency means the concentration at half of the fitted maximal effect; nearly all actives have a fitted effect of over 55% in size
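Chicken DT40 Tdp1-/- cells complemented with human TDP1, 400 cells/well, exposed to compounds plus 20 nM camptothecin for at least 48 h at 37 C; viability read as ATP content by CellTiter-Glo luminescence.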
HT1080-NT tox – kills 2HG-producing HT-1080-NT fibrosarcoma cells. 1.6% of 360,000 active. Potency, µM (highest dose often 46.1 µM), without a hit: at the highest dose activity, negative = less viability, hits mostly cytotoxic. HT-1080-NT fibrosarcoma viability, CellTiter-Glo ATP luminescence, 48 h. AID 686970;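 further: NT is the 2HG producing partner of a matched IDH1 knockdown line; potency means the concentration at half of the fitted maximal effect; 0% = DMSO-treated cells and -100% = media-only wells without cells; nearly all actives have a fitted effect of over 55% in size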
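Luminescent CellTiter-Glo readout after 48 hours of compound exposure at 37 degrees C defined viability of HT-1080-NT cells. Activity was normalized to DMSO wells and cell-free media wells; concentration-response curves were fitted and assigned curve classes.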
HT1080 IDH1KD tx – kills HT-1080 cells with IDH1 knockdown | HT-1080 IDH1 knockdown viability, ATP luminescence, 48 h | Potency, µM (doses to about 46.1 µM), for inactives: at the highest dose activity, negative = toxicity, actives largely listed as cytotoxic | 2% of 360,000 active | AID 686971;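 further: potency means the concentration at half of the fitted maximal effect; 0% = DMSO wells and -100% = cell-free medium wells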
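Knockdown cells (IDH1KD HT-1080) received compounds 2 h after plating at 750 cells/well and were kept 48 h at 37 °C in 5% FBS RPMI. A CellTiter-Glo luminescence read gave % activity for curve fitting.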
IL1B secr inh – inhibitors of inflammasome signaling (IL-1 beta secretion) | THP-1 LPS/ATP IL-1B secretion, AlphaLISA, 16 h; hits give low values | activity change, % at 57.5 µM | 4.7% of 360,000 active | AID 743279; in the data active means activity change below about -50%; inconclusive means mostly about -30% to -49%
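Secreted IL-1B measured by AlphaLISA bead assay after 16 h compound exposure of THP-1 cells; compounds (final up to 57.5 uM) added 1 h before LPS (250 ng/mL) and ATP (1.25 mM) stimulation; lower signal means less secretion.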
An asterisk follows results filed as active; i = inactive; ? = inconclusive; · = no result given; [ ] = dose if it differs, or a comment. Compounds with a hit are over-represented: about 19% of the library has one in this group of screens. Unless noted, the call rests on the fitted dose curve; in most records, active means well fitted curve in the direction sought with a large enough effect; inconclusive means small, poorly fitted or top-dose-only effect, or another doubt; inactive means no such curve, though single readings can be large; an effect the other way counts as inactive or inconclusive. Unless noted, on the % scale 0 is the no-effect control and ±100 the full control effect.

SMILES | DT40 TDP1 no CPT | DT40 TDP1 CPT | HT1080-NT tox | HT1080 IDH1KD tx | IL1B secr inh
COc1cccc2c1-c1c(O)cccc1C2=O | 4% | 3% | 9% | 1% | -20
CO[C@H]1[C@H](NC(=O)c2ccsc2)c2ccccc2C12CCN(Cc1c(O)ccc3ccccc13)CC2 | -26% | -29% | · | · | ·
CCCCNC(=O)c1nn2c(C(F)(F)F)cc(-c3ccccc3)nc2c1Br | 21µM* | ? | 19% | 6% | -5
COc1cccc(N2C(=O)C(CC(=O)Nc3ccc(F)cc3)N(CCC3=CCCCC3)C2=O)c1 (stereo not drawn) | 16µM* | ? | · | · | ·
CCCS(=O)(=O)NCc1cn2cccc(C)c2n1 | -3% | 2% | 10% | ? | 0
COc1ccccc1NS(=O)(=O)c1ccc(O)c(C(=O)OCC(=O)N2c3ccccc3CC2C)c1 (stereo not drawn) | ? | -19% | -7% | -1% | 4
Cc1ccc(C2NC(=S)NC3=C2C(=O)CC(C)(C)C3)cc1 (stereo not drawn) | 6% | 1% | 10% | 11% | -10
CCN(C(=O)C1CCCN(c2ncnc3c2nc2n3CCCCC2)C1)c1cccc(Cl)c1 (stereo not drawn) | 10µM* | 21µM* | ? | -10% | -2
CCCS(=O)(=O)NC(=O)C1(C)CCN(C(=O)/C=C/c2ccccc2)C1 (stereo not drawn) | -2% | -15% | ? | 21% | 9
COc1cc(NC(=O)CCCc2nnc3n(C)c(=O)c4sccc4n23)cc(OC)c1OC | 1% | 10% | · | · | ·
CCc1nc2c(OCc3ccc(Cl)cc3)cccn2c1N(C)C(=O)C1CC1 | ? | ? | 0% | 2% | -5
Oc1ccc(C=NNc2nc3ccccc3s2)c(O)c1 | 4.1µM* | 3.7µM* | ? | ? | -1
CN(C)c1ccc(-c2cc([C@H]3[C@@H]4C=CCC[C@@]4(C)C(=O)N3Cc3ccccc3)ccc2F)cc1 | 23µM* | ? | -16% | -18% | -15
O=C(Nc1cccc(Cl)c1)NC1(C(=O)NCc2cccs2)CCCCC1 | 26µM* | 21µM* | ? | -12%[9.24 µM] | -5
CCn1cc(CNC(=O)c2cccc([N+](=O)[O-])c2)cn1 | 13% | 7% | 15% | 16% | 6
CCNS(=O)(=O)c1ccc2c3c(cccc13)C(=O)N2 | -23% | -15% | -11% | -1% | 0
COc1cc2c(cc1O)-c1ccccc1CN(C)C2 | 3%[9.04 µM] | 19%[9.04 µM] | · | · | ·
COc1ccc(-c2cc(C(F)(F)F)nc(SCC(=O)NCc3cccs3)n2)cc1OC | ? | ? | 0% | 0% | -5
O=C(CN1C(=O)NC2(CCCCCC2)C1=O)N1CCN(c2ccccc2)CC1 | 8% | -9% | -2% | 6% | -7
O=C(Nc1ccncc1)Nc1ccc(Br)cc1Cl | ? | 21µM* | -5% | -19% | -94*
CCOc1ccc2nc(NC(=O)CSc3nc4cccnc4n3C)sc2c1 | 3.3µM* | 8.2µM* | ? | ? | -11
CCn1c(C)c(/C=N/Nc2nc3ccccc3s2)c2ccccc21 | 18µM* | 18µM* | 3.5µM* | 8.9µM* | ?
O=C(CCCn1c(=O)c2cccn2c2ccccc21)NCc1ccccc1Br | 16µM* | ? | · | · | ·
COc1ccc(NC(=O)c2c(-c3ccc(C)cc3)nnc3ccccc23)cc1OC | -20% | -15% | · | · | ·
COc1cccc(-c2cc(C(=O)Nc3cccnc3)c3ccccc3n2)c1 | ? | ? | -3% | -4% | -7
SMILES | DT40 TDP1 no CPT | DT40 TDP1 CPT | HT1080-NT tox | HT1080 IDH1KD tx | IL1B secr inh
COc1ccc(C(=O)NCC(c2ccc(N(C)C)cc2)N2CCCC2)c(OC)c1 (stereo not drawn) | 13µM* | ? | · | · | ·
CCOc1cc(/C=C/C(=O)c2ccc(O)cc2)ccc1OCC(=O)N(C)C | ? | ? | -23% | ? | -103*
Cc1ccc(C(=O)NC(C#N)=C(Cl)Cl)cc1 | 2.3µM* | ? | 6.5µM* | 21µM* | -103*
Cc1sc2ncnc(NCc3ccco3)c2c1C | 16µM* | 10µM* | -1% | -4% | -59*
NCCCNC(=O)c1ccc(/C=N/O)nc1 | -3% | 33% | 15% | 21% | 2
Cc1cccc(N2CCN(C(=O)Cn3c(=O)c4cccn4c4ccc(F)cc43)CC2)c1C | 10µM* | 21µM* | · | · | ·
COc1ccc(CNC(=O)C(C)n2ccc3cc(S(=O)(=O)N4CCCCCC4)ccc32)cc1 (stereo not drawn) | ? | ? | 6% | -10% | ?
CC1(C(=O)NCc2cccs2)CCN1CCc1ccccc1 (stereo not drawn) | ? | ? | 3% | 5% | 10
COc1cc(/C=C2\CCn3c2nc2cc(C(=O)O)ccc2c3=O)ccc1OC(F)F | -39% | ? | 26% | 0% | 2
C=CCn1c(=N)n(CC(=O)OC)c2ccccc21 | -2% | 2% | 2% | 4% | 20
CCOC(=O)c1c(NC(=O)CN2CCN(C(=O)c3ccco3)CC2)sc(C(N)=O)c1C | 18µM* | -28% | -1% | -4% | -11
CCN(CC)CCNC(=O)c1cccc(NC(=O)C(=O)c2ccccc2NC(C)=O)c1 | 24% | 10% | -4% | -9% | -20
O=C1C[C@H]2C=CCc3cccc(c32)CN1Cc1cccc(F)c1 | 10µM* | 16µM* | · | · | ·
Cc1cc(C(F)(F)F)n(-c2nc(C(=O)NN)cs2)n1 | -9% | -10% | -7% | -16% | -7
